Experimental data: PubChem BioAssay AID1159580 (chemical genetic matrix, 2015)
Screen size: about 5,500 compounds; about 2,000 (36%) were called active. Not shown: some 18% with an inconclusive outcome. Cut-off read from the data, not from the text of the source: active = normalized growth mostly below about 0.91 (no sharp cut-off); inconclusive = no clear call, values can overlap the other calls; inactive = mostly above about 0.92. Some of the results follow.

Assay: chemical genetic growth profiling, strain panel (AID 1159580);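 note: tested at 20 µM; growth read once vehicle control cultures reached saturation at 30 °C; 1 = growth at the plate median or of vehicle wells; lower values mean less growth of the strain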
Conditions: growth OD

Measured: normalized growth

COC(=O)C[C@H]1C(C)(C)[C@H](O)[C@@H]2CC3=C4CC(O)O[C@@H](c5ccoc5)[C@]4(C)CCC3[C@@]1(C)C2=O (stereo partly specified)
inactive: S. cerevisiae deletion strains, locus YBR021W, strain FUR4, hits give low values 1.01 | S. cerevisiae deletion strains, locus YBR229C, strain ROT2, hits give low values 0.948 | S. cerevisiae deletion strains, locus YCL029C, strain bik1, hits give low values 0.969 | S. cerevisiae deletion strains, locus YDL035C, strain GPR1, hits give low values 0.974 | S. cerevisiae deletion strains, locus YDL074C, strain BRE1, hits give low values 0.966 | S. cerevisiae deletion strains, locus YDL101C, strain DUN1, hits give low values 0.99 | S. cerevisiae deletion strains, locus YDL185W, strain tfp1, hits give low values 0.971 | S. cerevisiae deletion strains, locus YDL192W, strain arf1, hits give low values 0.978 | S. cerevisiae deletion strains, locus YDR101C, strain arx1, hits give low values 0.983 | S. cerevisiae deletion strains, locus YDR162C, strain NBP2, hits give low values 0.984 | S. cerevisiae deletion strains, locus YDR318W, strain mcm21, hits give low values 0.992 | S. cerevisiae deletion strains, locus YDR388W, hits give low values 0.979 | S. cerevisiae deletion strains, locus YDR502C, strain sam2, hits give low values 1.02 | S. cerevisiae deletion strains, locus YEL061C, strain CIN8, hits give low values 0.974 | S. cerevisiae deletion strains, locus YER110C, hits give low values 0.985 | S. cerevisiae deletion strains, locus YER155C, strain BEM2, hits give low values 1 | S. cerevisiae deletion strains, locus YER167W, strain BCK2, hits give low values 0.969 | S. cerevisiae deletion strains, locus YGL078C, strain dbp3, hits give low values 1.03 | S. cerevisiae deletion strains, locus YGL086W, strain mad1, hits give low values 1 | S. cerevisiae deletion strains, locus YGL248W, strain PDE1, hits give low values 0.991 | S. cerevisiae deletion strains, locus YGR078C, strain PAC10, hits give low values 1.02 | S. cerevisiae deletion strains, locus YGR135W, strain pre9, hits give low values 1.07 | S. cerevisiae deletion strains, locus YGR229C, strain SMI1, hits give low values 1.02 | S. cerevisiae deletion strains, locus YGR252W, strain gcn5, hits give low values 1.03 | S. cerevisiae deletion strains, locus YHR030C, strain SLT2, hits give low values 0.996 | S. cerevisiae deletion strains, locus YHR079C, strain IRE1 (second series), hits give low values 0.993 | S. cerevisiae deletion strains, locus YHR094C, strain hxt1, hits give low values 0.984 | S. cerevisiae deletion strains, locus YHR129C, strain ARP1, hits give low values 0.99 | S. cerevisiae deletion strains, locus YHR200W, strain rpn10, hits give low values 0.999 | S. cerevisiae deletion strains, locus YIL066C, strain RNR3, hits give low values 0.948 | S. cerevisiae deletion strains, locus YIL073C, strain SPO22, hits give low values 0.964 | S. cerevisiae deletion strains, locus YIL125W, strain kgd1, hits give low values 0.986 | S. cerevisiae deletion strains, locus YIR030C, strain dcg1, hits give low values 0.99 | S. cerevisiae deletion strains, locus YJL095W, strain BCK1, hits give low values 0.993 | S. cerevisiae deletion strains, locus YJL134W, strain LCB3, hits give low values 0.971 | S. cerevisiae deletion strains, locus YJL168C, strain set2, hits give low values 0.991 | S. cerevisiae deletion strains, locus YJL187C, strain SWE1 (second series), hits give low values 1 | S. cerevisiae deletion strains, locus YJR043C, strain POL32, hits give low values 0.975 | S. cerevisiae deletion strains, locus YKL009W, strain mrt4, hits give low values 0.953 | S. cerevisiae deletion strains, locus YKL068W, hits give low values 0.985 | S. cerevisiae deletion strains, locus YKL085W, strain MDH1 (second series), hits give low values 0.988 | S. cerevisiae deletion strains, locus YKL085W, strain MDH1, hits give low values 0.988 | S. cerevisiae deletion strains, locus YKL190W, strain CNB1, hits give low values 0.98 | S. cerevisiae deletion strains, locus YKR001C, strain vps1, hits give low values 0.978 | S. cerevisiae deletion strains, locus YLR039C, strain RIC1, hits give low values 0.964 | S. cerevisiae deletion strains, locus YLR058C, strain SHM2, hits give low values 0.975 | S. cerevisiae deletion strains, locus YLR102C, strain apc9, hits give low values 0.991 | S. cerevisiae deletion strains, locus YLR262C, strain YPT6, hits give low values 0.99 | S. cerevisiae deletion strains, locus YLR268W, strain sec22, hits give low values 0.953 | S. cerevisiae deletion strains, locus YLR330W, strain CHS5, hits give low values 0.986 | S. cerevisiae deletion strains, locus YLR371W, strain rom2, hits give low values 0.986 | S. cerevisiae deletion strains, locus YLR418C, strain cdc73, hits give low values 0.975 | S. cerevisiae deletion strains, locus YML016C, strain PPZ1, hits give low values 0.977 | S. cerevisiae deletion strains, locus YML032C, strain rad52, hits give low values 0.976 | S. cerevisiae deletion strains, locus YML124C, strain tub3, hits give low values 0.992 | S. cerevisiae deletion strains, locus YMR078C, strain ctf18, hits give low values 0.989 | S. cerevisiae deletion strains, locus YMR223W, strain ubp8, hits give low values 1 | S. cerevisiae deletion strains, locus YMR307W, strain GAS1, hits give low values 0.951 | S. cerevisiae deletion strains, locus YNL067W, strain RPL9B, hits give low values 1.03 | S. cerevisiae deletion strains, locus YNL153C, strain GIM3, hits give low values 1.01 | S. cerevisiae deletion strains, locus YNL233W, strain BNI4, hits give low values 1.03 | S. cerevisiae deletion strains, locus YNL250W, strain rad50, hits give low values 0.998 | S. cerevisiae deletion strains, locus YNL271C, strain bni1, hits give low values 0.989 | S. cerevisiae deletion strains, locus YNL298W, strain CLA4, hits give low values 0.984 | S. cerevisiae deletion strains, locus YNL307C, strain MCK1, hits give low values 0.994 | S. cerevisiae deletion strains, locus YNR052C, strain pop2, hits give low values 1.04 | S. cerevisiae deletion strains, locus YOL012C, strain htz1 0.912 | S. cerevisiae deletion strains, locus YOL147C, strain pex11, hits give low values 0.989 | S. cerevisiae deletion strains, locus YOR061W, strain CKA2, hits give low values 0.944 | S. cerevisiae deletion strains, locus YOR069W, strain VPS5, hits give low values 0.986 | S. cerevisiae deletion strains, locus YOR136W, strain idh2, hits give low values 0.994 | S. cerevisiae deletion strains, locus YOR144C, strain elg1, hits give low values 0.991 | S. cerevisiae deletion strains, locus YOR184W, strain ser1, hits give low values 0.954 | S. cerevisiae deletion strains, locus YOR316C, strain cot1, hits give low values 0.992 | S. cerevisiae deletion strains, locus YPL241C, strain CIN2, hits give low values 0.988 | S. cerevisiae deletion strains, locus YPR119W, strain clb2, hits give low values 1.01 | S. cerevisiae deletion strains, locus YPR141C, strain kar3, hits give low values 0.989 | S. cerevisiae deletion strains, locus YPR163C, strain tif3, hits give low values 0.987 | S. cerevisiae deletion strains, locus YPR167C, strain met16, hits give low values 0.996 | S. cerevisiae deletion strains, strain wtn01, hits give low values 0.98 | S. cerevisiae strains, strain wild type, hits give low values 0.979
